# Among all 3,400 compounds or so, about 840 (25%) were called active. Inconclusive results (about 11%) are left out. These entries were drawn from the full list. Measured potencies and affinities stand elsewhere. A number with no mark means an inactive call.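 The calls were made as follows: active = fitted half-maximal concentration of signal decrease at or below twice the sample's top tested concentration; inconclusive = flat curve between -70 and -30 percent, or poor fit; inactive = flat within 30 percent, signal rise, or potency above limit.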
# Assay: inhibitors of Toxoplasma growth in IFN-γ-primed HeLa – cell-based, ME49Luc, luciferase, 72 h, dose response (AID 1259418)
# Conditions: T. gondii ME49Luc in IFN-y HeLa, active compounds read low, -100% = high-dose IFN-γ control wells
smiles,measurement,setting,value
O=C(c1ccc(Cl)cc1)N1CCC2(CC1)Nc1ccc(Cl)cc1-n1cccc12,max activity,at 19.5 µM unless noted,-6.42% [at 0.35 µM]
Cc1ccc(C(=O)N2CCC3(CC2)Nc2ccc(Cl)cc2-n2cccc23)cc1,max activity,at 19.5 µM unless noted,8.29% [at 0.35 µM]
O=C(CC1CCCC1)N1CCC2(CC1)Nc1ccc(Cl)cc1-n1cccc12,max activity,at 19.5 µM unless noted,-10.7% [at 0.16 µM]
Cc1ccc2c(c1C)-n1cccc1C1(CCN(C(=O)C3CCCCC3)CC1)N2,max activity,at 19.5 µM unless noted,-20.8% [at 0.16 µM]
CC(C)C(=O)N1CCC2(CC1)Nc1ccc(Cl)cc1-n1cccc12,max activity,at 19.5 µM unless noted,15.6% [at 0.68 µM]
COc1ccc(CC(=O)N2CCC3(CC2)Nc2ccc(Cl)cc2-n2cccc23)cc1,max activity,at 19.5 µM unless noted,5.66% [at 2.6 µM]
O=C(CC1CCCCC1)N1CCC2(CC1)Nc1ccc(Cl)cc1-n1cccc12,max activity,at 19.5 µM unless noted,7.76% [at 0.35 µM]
CCC(CC)C(=O)N1CCC2(CC1)Nc1ccc(Cl)cc1-n1cccc12,max activity,at 19.5 µM unless noted,9.15% [at 0.68 µM]
CCc1onc(C)c1C1CCCN1Cc1cn(CC)c2ccc(OC)cc12 (configuration not stated),max activity,at 19.5 µM unless noted,-10.8% [at 0.35 µM]
CSc1cccc(NC(=O)Nc2ccc(-c3nc(-c4ccccc4)co3)cc2)c1,max activity,at 19.5 µM unless noted,76%
Fc1ccc(F)c(CN2[C@@H]3CNC[C@H]2C3c2ccc(-c3ccncc3)cc2)c1 (some centres not stated),max activity,at 10 µM,23.7%
same,max activity,at 21 µM,49%
COc1ccc(CCC(=O)N2CCC3(CC2)Nc2ccc(C)c(C)c2-n2cccc23)cc1,max activity,at 19.5 µM unless noted,-4.87% [at 0.68 µM]
O=C(CC1N=C2c3ccccc3N=C(SCc3ccccc3Cl)N2C1=O)NCc1ccc2c(c1)OCO2 (configuration not stated),max activity,at 19.5 µM unless noted,24.9% [at 0.16 µM]
CCc1ccc(N2CCC(C(=O)NCCc3c[nH]c4ccc(Cl)cc34)C2=O)cc1 (configuration not stated),max activity,at 19.5 µM unless noted,-15.5% [at 0.16 µM]
Cc1ccc2[nH]cc(CCNC(=O)C3CCN(c4ccc(Cl)cc4)C3=O)c2c1 (configuration not stated),max activity,at 19.5 µM unless noted,23.3% [at 10 µM]
CCOc1ccc(C(=O)N2CCC3(CC2)Nc2ccc(Cl)cc2-n2cccc23)cc1,max activity,at 19.5 µM unless noted,11.3% [at 0.68 µM]
Cc1ccc2c(c1C)-n1cccc1C1(CCN(C(=O)c3ccccc3Cl)CC1)N2,max activity,at 19.5 µM unless noted,-6.73% [at 0.35 µM]
Cc1ccccc1C(=O)N1CCC2(CC1)Nc1ccc(Cl)cc1-n1cccc12,max activity,at 19.5 µM unless noted,-3.44%
CCOc1ccccc1C(=O)N1CCC2(CC1)Nc1cc(OC)ccc1-n1cccc12,max activity,at 19.5 µM unless noted,12% [at 2.6 µM]
O=C(c1ccccc1Cl)N1CCC2(CC1)Nc1ccc(Cl)cc1-n1cccc12,max activity,at 19.5 µM unless noted,6.15% [at 1.35 µM]
Cc1ccccc1C(=O)N1CCC2(CC1)Nc1ccc(C)c(C)c1-n1cccc12,max activity,at 19.5 µM unless noted,-10.8% [at 5 µM]
Cc1ccc(-c2coc(-c3ccc(NC(=O)NCc4ccc(F)cc4)cc3)n2)c(C)c1,max activity,at 19.5 µM unless noted,-6.17% [at 0.16 µM]
CN(Cc1ccccn1)C(=O)C1=NOC2(CCN(S(=O)(=O)c3ccc(F)cc3)C2)C1 (configuration not stated),max activity,at 19.5 µM unless noted,35.3%
COc1ccc(-c2nc3c(s2)CN(C(=O)Nc2ccc(C)cc2Cl)CC3)cc1OC,max activity,at 19.5 µM unless noted,-9.18% [at 0.35 µM]
COc1ccccc1-c1nc(Cn2nnc(-c3nc(-c4cccc(Cl)c4)no3)c2C)c(C)o1,max activity,at 19.5 µM unless noted,8.57% [at 0.35 µM]
NC(=O)C1(N2CCCCC2)CCN(c2ncc(NC(=O)c3ccc(F)cc3)cc2C(=O)O)CC1,max activity,at 19.5 µM unless noted,-7.63% [at 10 µM]
Cc1ccc(C)c(-c2coc(-c3ccc(NC(=O)Nc4ccc5c(c4)OCCO5)cc3)n2)c1,max activity,at 19.5 µM unless noted,196% [at 5 µM]
CCc1nc(OCC(=O)Nc2ccc(OC)cc2OC)c2ccccc2n1,max activity,at 19.5 µM unless noted,-16.2% [at 0.35 µM]
CCOC(=O)CSC1=Nc2ccccc2C2=NC(CC(=O)NCc3ccccc3)C(=O)N12 (configuration not stated),max activity,at 19.5 µM unless noted,-17% [at 0.16 µM]
CCOc1ccccc1-c1noc(-c2nnn(Cc3nc(-c4cccc(C)c4)oc3C)c2C)n1,max activity,at 19.5 µM unless noted,-4.72% [at 5 µM]
N#C[C@H]1[C@H](c2ccc(C#Cc3cccc(F)c3)cc2)[C@@H](CO)N1C(=O)C1CCOCC1,max activity,at 19.5 µM unless noted,33.1%
N#C[C@@H]1[C@H](c2ccc(C#Cc3cccc(F)c3)cc2)[C@H](CO)N1C(=O)C1CCOCC1,max activity,at 19.5 µM unless noted,26.4% [at 10 µM]
COc1cccc(-c2nc3c(s2)CN(C(=O)NC2CCCCC2)CC3)c1,max activity,at 19.5 µM unless noted,-6.7%
COc1ccc(-c2nc(Cn3nnc(-c4nc(-c5ccccc5OC)no4)c3C)c(C)o2)cc1,max activity,at 19.5 µM unless noted,-5.44% [at 1.35 µM]
COc1ccc(-c2nc(Cn3nnc(-c4nc(-c5ccc(C)cc5)no4)c3C)c(C)o2)cc1,max activity,at 19.5 µM unless noted,4.22% [at 0.16 µM]
COc1ccc(-c2nc(Cn3nnc(-c4nc(-c5cccs5)no4)c3C)c(C)o2)cc1,max activity,at 19.5 µM unless noted,7.54% [at 0.16 µM]
Cc1ccc(-c2noc(-c3nnn(Cc4nc(-c5cccc(C)c5)oc4C)c3C)n2)cc1,max activity,at 19.5 µM unless noted,7.12% [at 0.68 µM]
Cc1cccc(-c2nc(Cn3nnc(-c4nc(-c5ccccc5)no4)c3C)c(C)o2)c1,max activity,at 19.5 µM unless noted,4.79% [at 0.68 µM]
CCOc1ccccc1-c1noc(-c2nnn(Cc3nc(-c4ccc(C)cc4)oc3C)c2C)n1,max activity,at 19.5 µM unless noted,-5.47% [at 1.35 µM]
Cc1ccc(-c2noc(-c3nnn(Cc4nc(-c5ccc(C)cc5)oc4C)c3C)n2)cc1,max activity,at 19.5 µM unless noted,8.64%
COc1ccc(-c2nc(Cn3nnc(-c4nc(-c5cc(OC)cc(OC)c5)no4)c3C)c(C)o2)cc1,max activity,at 19.5 µM unless noted,4.11% [at 0.35 µM]
CN(C)C(=O)c1ccc2nnc3ncn(Cc4ccccc4)c3c2c1,max activity,at 19.5 µM unless noted,-17.6% [at 10 µM]
COc1ccc(CCNc2nc(SCc3ccc(Cl)cc3)nc3ccccc23)cc1OC,max activity,at 19.5 µM unless noted,9.35% [at 1.35 µM]
COc1nc2c(c(C)nn2-c2ccccc2)c(C)c1CCC(=O)NCCc1c[nH]c2ccccc12,max activity,at 19.5 µM unless noted,7.44%
O=C(Nc1c(C(=O)N2CCCC2)[nH]c2ccccc12)c1ccc(Cl)cc1,max activity,at 19.5 µM unless noted,30.4% [at 10 µM]
O=C(CCC1N=C2c3ccccc3N=C(SCc3cc(=O)n4ccccc4n3)N2C1=O)NCc1ccco1 (configuration not stated),max activity,at 19.5 µM unless noted,26.1% [at 1.35 µM]
CCc1nc(OCC(=O)Nc2cc(OC)ccc2OC)c2ccccc2n1,max activity,at 19.5 µM unless noted,-25% [at 2.6 µM]
Cc1ccc(C)c(-c2coc(-c3ccc(NC(=O)C4CCCCC4)cc3)n2)c1,max activity,at 19.5 µM unless noted,10.4% [at 10 µM]
Cc1ccc(-c2nc(Cn3nnc(-c4nc(-c5ccccc5C)no4)c3C)c(C)o2)cc1,max activity,at 19.5 µM unless noted,15.4% [at 0.16 µM]
Cc1nc(CCNC(=O)C2CCN(S(=O)(=O)c3ccc(Cl)s3)CC2)cs1,max activity,at 19.5 µM unless noted,-9.13%
O=S(=O)(c1cccs1)N1CCC2(CC1)NCCN=C2NCc1cc(F)cc(F)c1,max activity,at 19.5 µM unless noted,10.2% [at 0.16 µM]
Cc1cccc(CNC2=NCCNC23CCN(S(=O)(=O)c2cccs2)CC3)c1,max activity,at 19.5 µM unless noted,13.8%
Cc1ccc(CNC2=NCCNC23CCN(S(=O)(=O)c2cccs2)CC3)cc1,max activity,at 19.5 µM unless noted,17.3% [at 10 µM]
O=S(=O)(c1cccs1)N1CCC2(CC1)NCCN=C2NCc1ccc(F)c(Cl)c1,max activity,at 19.5 µM unless noted,-41.7%
CCCC(=O)Nc1ccc(-c2nc(-c3ccccc3)co2)cc1,max activity,at 19.5 µM unless noted,72.8% [at 10 µM]
Cc1nc(CCNC(=O)C2CCN(S(=O)(=O)c3ccc(CC(C)C)cc3)CC2)cs1,max activity,at 19.5 µM unless noted,-7.19% [at 1.35 µM]
Cc1nc(CCNC(=O)C2CCN(S(=O)(=O)c3ccc(Cl)cc3)CC2)cs1,max activity,at 19.5 µM unless noted,-9.1% [at 0.35 µM]
CCOc1ccc(S(=O)(=O)N2CCC(C(=O)NCCc3csc(-c4ccccc4)n3)CC2)cc1,max activity,at 19.5 µM unless noted,21.5% [at 5 µM]
O=C(NCCc1csc(-c2ccccc2)n1)C1CCN(S(=O)(=O)c2cccc(F)c2)CC1,max activity,at 19.5 µM unless noted,8.1% [at 5 µM]
O=C(NCCc1csc(-c2ccccc2)n1)C1CCN(S(=O)(=O)c2ccccc2)CC1,max activity,at 19.5 µM unless noted,11.6% [at 10 µM]
Cc1cc(C)cc(S(=O)(=O)N2CCC(C(=O)NCCc3csc(-c4ccccc4)n3)CC2)c1,max activity,at 19.5 µM unless noted,16.8% [at 10 µM]
O=C(NCCc1csc(-c2ccccc2)n1)C1CCN(S(=O)(=O)c2cccs2)CC1,max activity,at 19.5 µM unless noted,11.2% [at 0.16 µM]
Cc1ccc(S(=O)(=O)N2CCC(C(=O)NCCc3csc(-c4ccccc4)n3)CC2)cc1,max activity,at 19.5 µM unless noted,5.41% [at 5 µM]
COC(=O)c1sccc1S(=O)(=O)N[C@@H]1CC[C@@H](N)C1,max activity,at 19.5 µM unless noted,17.5%
CCc1c(C)sc2c1CCN(Cc1nc(-c3cccc(Cl)c3)oc1C)C2c1ccccc1 (configuration not stated),max activity,at 19.5 µM unless noted,7.75% [at 0.68 µM]
COc1cccc(-c2nc3c(s2)CN(S(=O)(=O)c2ccc(CC(C)C)cc2)CC3)c1,max activity,at 19.5 µM unless noted,8.23% [at 2.6 µM]
CCc1ccccc1Nc1nc(-c2ccc(OC)cc2)nc2ccccc12,max activity,at 19.5 µM unless noted,-9.45% [at 0.16 µM]
COc1ccccc1-c1nc(Cn2nnc(-c3nc(-c4ccccc4)no3)c2C)c(C)o1,max activity,at 19.5 µM unless noted,-9.24% [at 1.35 µM]
Cc1cccc(C2=NC3(CCN(Cc4ccccc4C)CC3)NC2=O)c1,max activity,at 19.5 µM unless noted,12% [at 0.16 µM]
O=C(Cc1ccc(F)cc1)Nc1ccc(-c2nc(-c3ccccc3)co2)cc1,max activity,at 19.5 µM unless noted,4.13% [at 5 µM]
COc1ccc(-c2nc(Nc3ccc(C)cc3Cl)c3ccccc3n2)cc1,max activity,at 19.5 µM unless noted,-11.8% [at 2.6 µM]
